# Assay results reported in PubChem BioAssay (EPA / NIEHS).
# Calls of active or inactive are those of the source. The calls were made as follows: active = hit-call score of the fitted dose curve at least 0.9, where 1 is the maximum; inactive = score below 0.9.
# Read-out: Glutathione S-transferase M3 (GSTM3), GSTM3 (gene 2947)
# Test: LTEA_HepaRG_GSTM3: Life Technologies and Expression Analysis (LTEA) Assay for Glutathione S-transferase M3 (GSTM3) using HepaRG (AID 2283501)
# Conditions: mRNA level, 48 h; actives raise or lower the signal
# Procedure, shortened: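 HepaRG, plated 48 h, then serum-free induction medium; test chemical 48 h, duplicate; 100 uM top, half-log x8, 0.5% DMSO. Read-out: GSTM3 mRNA (TaqMan qRT-PCR, Fluidigm array). Bidirectional fit vs DMSO.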
SMILES,AC50,outcome
CCOC(=O)CCC(=O)OCC,83.4 µM (active),–
CCc1c(C(=O)NN2CCCCC2)nn(-c2ccc(Cl)cc2Cl)c1-c1ccc(Br)cc1,–,inactive
Nc1nc(N)c2nc(CNc3ccc(C(=O)N[C@@H](CCC(=O)O)C(=O)O)cc3)cnc2n1,–,inactive
CCCCCCCCCCO,–,inactive
CCCCN(CCCC)CCCC,–,inactive
Oc1ccc2ccccc2c1N=Nc1ccccc1,–,inactive
CCOC(=O)C(C)(C)Oc1ccc(Cl)cc1,–,inactive
CCCc1cc(=O)[nH]c(=S)[nH]1,–,inactive
CC1(C)CC(N=C=O)CC(C)(CN=C=O)C1 (configuration not stated),–,inactive
CCOc1ccc2c(c1)C(C)=CC(C)(C)N2,–,inactive
Cc1cccc([N+](=O)[O-])c1C,–,inactive
O=c1[nH]cc(F)c(=O)[nH]1,–,inactive
Cc1cc(=O)[nH]c(=S)[nH]1,–,inactive
Nc1ccc(S(=O)(=O)c2ccc(N)cc2)cc1,–,inactive
C=CCOC(=O)c1ccccc1C(=O)OCC=C,–,inactive
C=CCc1ccc(O)c(OC)c1,–,inactive
CCCCCCC(=O)OCC,–,inactive
CCNc1cccc(C)c1,–,inactive
C[C@]12C=CC(=O)C=C1CC[C@@H]1[C@@H]2C(=O)C[C@@]2(C)[C@H]1CC[C@]2(O)C(=O)CO,–,inactive
O=c1c(O)c(-c2ccc(O)c(O)c2)oc2cc(O)cc(O)c12,–,inactive
COc1ccc2c(c1)c(CC(=O)O)c(C)n2C(=O)c1ccc(Cl)cc1,–,inactive
COc1ccc(S(=O)(=O)N2C(=O)[C@@](c3ccccc3OC)(N3C[C@H](O)C[C@H]3C(=O)N(C)C)c3cc(Cl)ccc32)c(OC)c1,19.5 µM (active),–
